Screens from PubChem.
Compounds with a hit are over-represented: about 1.9% of the library has one in this group of screens.
KLF5 inhibitor – KLF5 expression inhibitors, primary screen, DLD-1 cells, luminescence. DLD-1 KLF5 promoter-luciferase reporter. inhibition, % at 5 µM. 290,000 tested, 0.23% active. AID 1700, 2009;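 active means inhibition above a per-plate limit of that plate's mean compound inhibition plus 3 SD, cut at about 60% in these data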;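 further: higher means less KLF5 promoter-driven luciferase light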
APP 5UTR inh – inhibitors of APP translation via 5'UTR reporter, primary screen, APP 5'UTR luciferase, SH-SY5Y cells; SH-SY5Y APP 5'UTR-luciferase reporter, luminescence; inhibition, % at 2 µM; AID 1285, 2008; 190,000 tested, 0.82% active;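 active means inhibition above a set limit, derived from the sample mean plus 3 SD, cut at about 45% in these data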
IEC-6 tox-1 – cytotoxicity in IEC-6 intestinal epithelial cells, primary screen, cytotoxicity control for KLF5 inhibitor project, cell-based, luminescence; IEC-6 cytotoxicity, luminescence viability; inhibition, % at 5 µM; 290,000 tested, 0.78% active; in the data active means inhibition above about 22%
BaF3 tox – parental Ba/F3 cell viability inhibition, counter-screen for JAK2V617F inhibitor project, murine pro-B, CellTiter-Glo luminescence | CellTiter-Glo ATP luminescence | 220,000 tested, 1.1% active | inhibition, % at 5.6 µM;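 active means inhibition above a per-campaign cutoff, the mean inhibition of all tested compounds plus 3 SD, cut at about 27% in these data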
Ba/F3 V617F tox – reduced viability of JAK2V617F-dependent Ba/F3 cells, primary screen, JAK2V617F inhibitor project, cell-based, Ba/F3 EpoR-JAK2V617F, luminescence; ATP luminescence; inhibition, % at 5.6 µM; 220,000 tested, 1.1% active;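 active means inhibition above the campaign mean plus 3 SD over all tested compounds, cut at about 24% in these data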;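 further: cytokine-independent growth of Ba/F3 cells driven by EpoR plus mutant JAK2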
KLF5 inh confirm – KLF5 expression inhibitors, confirmation, DLD-1 cells, luminescence; inhibition, % at 4 µM; shares compounds with KLF5 inhibitor; DLD-1 KLF5 promoter firefly luciferase reporter; 610 tested, 79% active;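 active means inhibition above a set limit taken from the earlier primary screen, cut at about 63% in these data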
IEC-6 tox-2 – cytotoxicity in rat IEC-6 cells, cytotoxicity control for KLF5 inhibitor project, cell-based, luminescence, triplicate. shares compounds with KLF5 inhibitor. IEC-6 rat intestinal cells, viability luminescence. inhibition, % at 4 µM. 610 tested, 56% active. AID 1905, 2009; in the data active means inhibition above about 23%;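 further: cells exposed to compounds for 48 hours before viability read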
Each line names hits and unclear results; the compound was inactive in the other large screens (follow-up assays come after a bar, where shown).

COc1ccccc1-c1nnc2n1N=C(c1ccc(O)c(O)c1)CS2	KLF5 inhibitor 80, APP 5UTR inh 95, BaF3 tox 92, Ba/F3 V617F tox 95 | KLF5 inh confirm 92 | IEC-6 tox-2 inactive
O=C(COC(=O)c1ccc(S(=O)(=O)N2CCCC2)cc1)Nc1cccnc1Cl	none
COc1ccc(Cl)cc1NC(=O)CN(C)CC(=O)Nc1ccccc1N1CCOCC1	KLF5 inhibitor 66, APP 5UTR inh 83, IEC-6 tox-1 77, BaF3 tox 76, Ba/F3 V617F tox 83 | KLF5 inh confirm 77 | IEC-6 tox-2 57
Cc1ccc2nc(-c3ccccc3)cn2c1	KLF5 inhibitor 84 | KLF5 inh confirm 77 | IEC-6 tox-2 23
COc1ccc(/C=N/NC(=O)CCn2c3ccccc3c3ccccc32)cc1O	KLF5 inhibitor 74, APP 5UTR inh 87, BaF3 tox 71, Ba/F3 V617F tox 78 | KLF5 inh confirm 79 | IEC-6 tox-2 inactive
COc1ccc(CCC(N)=O)cc1OC	KLF5 inhibitor 70 | KLF5 inh confirm inactive | IEC-6 tox-2 inactive
C/C(=N\Nc1ccc2nncn2n1)c1ccccn1	KLF5 inhibitor 68, BaF3 tox 69, Ba/F3 V617F tox 76 (no result: APP 5UTR inh) | KLF5 inh confirm 76 | IEC-6 tox-2 83
CSc1nc2ccsc2c(=O)n1-c1ccccn1	none
Cc1ccccc1NC(=O)Cn1nnc(C(=O)NCc2ccco2)c1N	none
C=CS(=O)(=O)c1ccc(Oc2ccc(S(=O)(=O)C=C)cc2)cc1	KLF5 inhibitor 77, APP 5UTR inh 90, IEC-6 tox-1 76, BaF3 tox 68, Ba/F3 V617F tox 84 | KLF5 inh confirm inactive | IEC-6 tox-2 38
O=C1S/C(=C/c2ccc(N3CCOCC3)o2)C(=O)N1Cc1ccc(F)cc1	none
Cc1c2ccccc2nc2c(F)c(NCCO)c(F)c(F)c12	none
O=C(CCl)Nc1cc(SCC(O)CO)cc([N+](=O)[O-])c1 (stereo unspecified)	KLF5 inhibitor 84, BaF3 tox 99, Ba/F3 V617F tox 99 | KLF5 inh confirm 112 | IEC-6 tox-2 34
Cc1ccc(-c2nc3ccc(Cl)cc3n2OC(C)C(=O)O)cc1 (stereo unspecified)	KLF5 inhibitor 66 | KLF5 inh confirm inactive | IEC-6 tox-2 inactive
Cc1cc(-c2ccccc2)n(-c2cc(N/N=C/c3ccccc3O)ncn2)n1	KLF5 inhibitor 70, APP 5UTR inh 96, BaF3 tox 76, Ba/F3 V617F tox 69 | KLF5 inh confirm 88 | IEC-6 tox-2 inactive
O=C(NCc1cccnc1)c1ccc(S(=O)(=O)N2CCCCC2)cc1	none
CCOn1c(-n2nc(C)cc2C)nc2ccccc2c1=O	none
Cc1ccc2[nH]c(O)c(N=NC(=O)C(C)n3cnc4ccccc4c3=O)c2c1 (stereo unspecified)	none
CC(NC(=O)COc1ccccc1-c1ccccc1)c1ccccc1 (stereo unspecified)	none
CCCOc1ccc(N2CC(C(=O)Nc3ncccc3C)CC2=O)cc1 (stereo unspecified)	none
Cc1ccc(C(=O)O/N=C(\N)c2ccccn2)c(C)c1	KLF5 inhibitor 108 (no result: APP 5UTR inh, BaF3 tox, Ba/F3 V617F tox) | KLF5 inh confirm 104 | IEC-6 tox-2 inactive
NC(=S)NC(=O)/C=C/c1ccccc1	none
Cc1ccc(C)c(CSc2nc3[nH]ncc3c(=O)[nH]2)c1	KLF5 inhibitor 65, APP 5UTR inh 85, IEC-6 tox-1 63, BaF3 tox 76, Ba/F3 V617F tox 83 | KLF5 inh confirm 68 | IEC-6 tox-2 53
Cc1nn(Cc2ccccc2Cl)c2sc(C(=O)NC(C)(C)C)cc12	none
CCN(CC)CCn1nc2c3c(cccc3c1=O)-c1ccccc1-2	KLF5 inhibitor 72, APP 5UTR inh 68, IEC-6 tox-1 87, BaF3 tox 100, Ba/F3 V617F tox 102 | KLF5 inh confirm inactive | IEC-6 tox-2 75
CCOc1ccc(NC(=O)c2ccc3[nH]c(=O)c(=O)[nH]c3c2)cc1	none (no result: APP 5UTR inh, BaF3 tox, Ba/F3 V617F tox)
